Data from PubChem BioAssay (NCI).
About 83,000 compounds went through this panel and 20% of them were active in at least one assay; those are over-represented in the sample as a whole.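 The test compound was applied at a single concentration to cells in 96-well plates for 48 hours, and percent growth was recorded.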 Unmarked numbers belong to inactive results. Activity calls are given as the source filed them. The calls were made as follows: active = growth percent below 10; inactive = the rest.

Legend:
Assay in all cases: NCI-60 one-dose screen, 48 h (100 = growth as untreated, 0 = no growth, -100 = all killed)
Conditions in all cases: 10 µM
SK-MEL-2 melanoma = system: SK-MEL-2 melanoma
SN12C renal = system: SN12C renal
UO-31 renal = system: UO-31 renal
TK-10 renal = system: TK-10 renal
ACHN renal = system: ACHN renal
CAKI-1 renal = system: CAKI-1 renal
A498 renal = system: A498 renal
CCRF-CEM leukemia = system: CCRF-CEM leukemia
MOLT-4 leukemia = system: MOLT-4 leukemia
EKVX NSCLC = system: EKVX NSCLC

Structure (SMILES)	growth (SK-MEL-2 melanoma)	growth (SN12C renal)	growth (UO-31 renal)	growth (TK-10 renal)	growth (ACHN renal)	growth (CAKI-1 renal)	growth (A498 renal)	growth (CCRF-CEM leukemia)	growth (MOLT-4 leukemia)	growth (EKVX NSCLC)
CCOC(=O)N/N=C/c1ccc(OC)c(OC)c1	115%	99.2%	106%	123%	106%	110%	107%	91.4%	107%	
O=[N+]([O-])c1ccc(/C(=C/c2ccccc2)[n+]2ccccc2)cc1	125%	101%	100%	114%	107%	111%	101%	89.9%	105%	
CCN(CC)CCCC(C)Nc1c2ccc(Cl)cc2nc2ccc(OC)cc12 (configuration not stated)	57.6%	33.2%		23.9%	14.2%		74%	39.4%	15.5%	49%
Cc1cc(SC#N)cc(C(C)(C)C)c1O	82.2%		93.6%	108%	101%	96.4%	86.1%	86.4%	66.9%	102%
CCN(CC)CCOC(=O)c1cc(OCc2ccccc2)c(OCc2ccccc2)c(OCc2ccccc2)c1	78.5%		50.7%	78.3%	71.9%	50.4%	68.8%	37%	8.5% (active)	47.7%
O=C(O)Cc1ccc(O)c(O)c1	109%	99.4%		112%	108%	99.5%		-24.1% (active)	98.6%	89.4%
CCOc1ccccc1/C=N\N=C(\N)N/N=C/c1ccccc1OCC	14.9%	45.2%		67.8%	44.8%	37.2%		16.9%	26.5%	64.8%
Cc1nn(-c2ccccc2)c2nc(Cl)c(C=O)c(-c3ccccc3)c12	114%	98.2%	48.1%	113%	114%		78.6%	36.3%		
COc1ccc2c(c1)C(=O)/C(=C/c1ncc([N+](=O)[O-])n1C)O2	-52.1% (active)	-11.5% (active)	-46.4% (active)	-37.9% (active)	9.55% (active)	-21.6% (active)	-35.5% (active)	95.1%	-5.94% (active)	
CC(C)(C)c1nn(-c2ccccc2)c2c1CC1(CN2Cc2ccc(Cl)cc2)C(=O)c2ccccc2C1=O	92.4%	86.1%	99.6%	99.3%	98.9%		76.5%	66.2%		
CCOc1ccccc1/C=N/N1CCCCCC1	113%			104%	104%	85.7%		100%	97.7%	96.7%
O=[N+]([O-])c1ccc(NCSc2ccc(Cl)cc2)cc1	98.5%	86%		105%	92.8%	96.2%		50.4%	61.7%	97.3%
CC1CCCC(C(=O)O)C1C(=O)O (configuration not stated)	93.4%		92.7%	93.8%	105%	97.2%	95.8%	99.3%	77.6%	95.4%
CC(=O)Nc1cc2c(cc1Cl)Cc1cc(Cl)ccc1-2	103%		65.4%	86.4%	88.2%					12%
COc1ccc2nc3cc(Cl)ccc3c(N)c2c1	-71.2% (active)	-80.3% (active)	-74% (active)	-68.7% (active)	-99.5% (active)	-55.6% (active)		-5.6% (active)	-55.4% (active)	
CCc1c2c(nc3ccc(OC(=O)N4CCC(N5CCCCC5)CC4)cc13)-c1cc3c(c(=O)n1C2)COC(=O)[C@]3(O)CC		16.2%	11.6%	81.6%	1.66% (active)	-17.4% (active)	9.23% (active)	5.44% (active)	-20.6% (active)	67.2%
Nc1nc(Cl)nc2c1ncn2C1O[C@H](CO)[C@@H](O)[C@@H]1F (some centres not stated)		14.5%	0.968% (active)	64.5%	3.32% (active)	-25.9% (active)	15.6%	2.64% (active)	-4.67% (active)	38.1%
O=c1[nH]c(=O)n(C2C[C@H](O)[C@@H](CO)O2)cc1C(F)(F)F (some centres not stated)		110%	89.7%	104%	106%	96.3%	118%	95%	70.2%	109%
CC(C)Cc1ccc([C@H](C)C(=O)O)cc1		103%	86.5%	100%	108%	93.7%	99.1%	102%	90.5%	104%
COC(=O)c1c[nH]c2cc(OC(C)C)c(OC(C)C)cc2c1=O		108%	84%	113%	100%	97.2%	103%	80.9%		98.8%
O=C1Cc2cc(CCN3CCN(c4nsc5ccccc45)CC3)c(Cl)cc2N1		91%	58.8%	104%	95.6%	86.6%	64.1%	9.84% (active)	81.8%	88.1%
Cc1ccc(NC(=O)N2CCCCC2)cc1[N+](=O)[O-]	119%	106%	77.6%		95%		107%	7.44% (active)	137%	
O=C(Nc1ccc(OCc2nnc(-c3ccc(Cl)cc3)o2)c(F)c1)Nc1ccc(Cl)c(C(F)(F)F)c1	-20.2% (active)			15.5%	0.519% (active)	13.3%	-23.7% (active)	4.05% (active)	-1.55% (active)	
COc1ccccc1-n1c(-c2csc(NC(C)=O)n2)n[nH]c1=S	100%	114%	79.6%	89.1%	114%			93.8%	92.3%	
CC(C)C[C@H](NC(=O)Cn1cccc(CNC(=O)c2ccccc2)c1=O)B(O)O	7.34% (active)		50.9%	16.8%	24.5%		-12.2% (active)	2.66% (active)	-7.9% (active)	
CC(=O)O[C@@]12CO[C@@H]1C[C@H](O)[C@@]1(C)C(=O)[C@H](O)C3=C(C)[C@@H](OC(=O)[C@H](O)[C@@H](NC(=O)OC(C)(C)C)c4ccccc4)C[C@@](O)([C@@H](OC(=O)c4ccccc4)C12)C3(C)C (some centres not stated)		56.3%	33.5%	42.1%	56.9%	4.8% (active)	22.6%	29.9%		59%
S=C1N(c2ccccc2)CN(C2CCCCC2)CN1c1ccccc1	106%	103%	92.3%		97.6%		103%	80.6%	125%	
CO[C@H]1CC(O[C@@H]2/C(C)=C/C[C@@H]3C[C@@H](C[C@]4(C=C[C@H](C)[C@@H](C5CCCCC5)O4)O3)OC(=O)[C@@H]3C=C(C)[C@@H](O)[C@H]4OC/C(=C\C=C\[C@@H]2C)[C@]43O)O[C@@H](C)C1O[C@H]1C[C@H](OC)[C@@H](O)[C@H](C)O1 (some centres not stated)		-79.1% (active)	-98.4% (active)	-85.5% (active)	-100% (active)	-94.6% (active)	-80.3% (active)	-44.1% (active)	-58.2% (active)	-94.3% (active)
COc1ccc(-c2nn(-c3cccc(Cl)c3)cc2C=C(C#N)C#N)cc1	-39.4% (active)	10.4%	11.9%	-3.05% (active)	9.38% (active)			-27.3% (active)	-45.9% (active)	
